Laboratory results from PubChem BioAssay (NCATS).
Records with an inconclusive call do not appear. Entries that show only a call come without a potency. Values without a mark were called inactive. The source made the active and inactive calls. The call rests on the fitted dose curve; in most records, active means well fitted curve in the direction sought with a large enough effect; inconclusive means small, poorly fitted or top-dose-only effect, or another doubt; inactive means no such curve, though single readings can be large; an effect the other way counts as inactive or inconclusive.

How the values were obtained:
[1] = Quantitative High-Throughput drug screen in 47 multiple myeloma cell lines against the NCATS MIPE library collection: Karpas25_ECACC cell viability assay (AID 1918968; further: nearly all actives have a fitted effect of over 35% in size; further: potency means the concentration at half of the fitted maximal effect)
Outline: (§1)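 CellTiter-Glo luminescence (ATP) after 48 h compound exposure, 37C/5% CO2; 500 cells/well; MIPE 4.0 approved/investigational drugs pinned in; DMSO = 100%, media only = 0% viability.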

[2] = Quantitative High-Throughput drug screen in 47 multiple myeloma cell lines against the NCATS MIPE library collection: KMS27_JCRB cell viability assay (AID 1918970); further: nearly all actives have a fitted effect of over 30% in size; further: potency means the concentration at half of the fitted maximal effect
Outline: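 Viability inhibition screen, 48 h compound exposure, luminescent ATP read-out.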

[3] = Quantitative High-Throughput drug screen in 47 multiple myeloma cell lines against the NCATS MIPE library collection: KMS12PE_JCRB cell viability assay (AID 1918972); further: nearly all actives have a fitted effect of over 30% in size; further: potency means the concentration at half of the fitted maximal effect; on viability: series mostly up to about 46 µM
Outline: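 We plated 500 myeloma cells per well, pinned in MIPE 4.0 compounds, and incubated for 48 hours at 37C. ATP was then quantified with CellTiter-Glo, with DMSO and media-only wells defining 100% and 0%.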

[4] = Quantitative High-Throughput drug screen in 47 multiple myeloma cell lines against the NCATS MIPE library collection: KMS26_JCRB cell viability assay (AID 1918975); further: nearly all actives have a fitted effect of over 45% in size; further: potency means the concentration at half of the fitted maximal effect
Outline: (§2)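 Myeloma cell lines, 500 cells per well, exposed to MIPE 4.0 library compounds for 48 h at 37C, 5% CO2. Viability from ATP by CellTiter-Glo luminescence; normalised to DMSO (100%) and media-only (0%) wells.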

[5] = Quantitative High-Throughput drug screen in 47 multiple myeloma cell lines against the NCATS MIPE library collection: NCIH929_DSMZ cell viability assay (AID 1918978); further: nearly all actives have a fitted effect of over 35% in size; further: potency means the concentration at half of the fitted maximal effect
Outline: (§3)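 Plated at 500 cells per well, myeloma lines received MIPE 4.0 compounds by pin tool. Following 48 h culture at 37 °C, CellTiter-Glo luminescence gave viability relative to DMSO and media-only controls.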

[6] = Quantitative High-Throughput drug screen in 47 multiple myeloma cell lines against the NCATS MIPE library collection: OCIMY1_PLB cell viability assay (AID 1918979); further: series mostly up to about 46 µM; nearly all actives have a fitted effect of over 35% in size
Outline: as §3

[7] = Quantitative High-Throughput drug screen in 47 multiple myeloma cell lines against the NCATS MIPE library collection: KMS34_JCRB cell viability assay (AID 1918985); further: nearly all actives have a fitted effect of over 40% in size; further: potency means the concentration at half of the fitted maximal effect
Outline: as §3

[8] = Quantitative High-Throughput drug screen in 47 multiple myeloma cell lines against the NCATS MIPE library collection: OCIMY5_PLB cell viability assay (AID 1918988); further: nearly all actives have a fitted effect of over 65% in size; further: potency means the concentration at half of the fitted maximal effect
Outline: as §3

[9] = Quantitative High-Throughput drug screen in 47 multiple myeloma cell lines against the NCATS MIPE library collection: SKMM1_PLB cell viability assay (AID 1919863); details: SKMM1 myeloma viability, CellTiter-Glo ATP, 48 h; viability: hits give low values; further: nearly all actives have a fitted effect of over 35% in size; further: potency means the concentration at half of the fitted maximal effect; on viability: series mostly up to about 46 µM
Outline: as §3

[10] = Quantitative High-Throughput drug screen in 47 multiple myeloma cell lines against the NCATS MIPE library collection: MMM1_PLB cell viability assay (AID 1918976); details: MMM1 myeloma cells viability, CellTiter-Glo, 48 h
Outline: as §3

[11] = Quantitative High-Throughput drug screen in 47 multiple myeloma cell lines against the NCATS MIPE library collection: MOLP8_DSMZ cell viability assay (AID 1918977); further: nearly all actives have a fitted effect of over 45% in size
Outline: as §3

[12] = Quantitative High-Throughput drug screen in 47 multiple myeloma cell lines against the NCATS MIPE library collection: MM1S_ATCC cell viability assay (AID 1918980); further: nearly all actives have a fitted effect of over 45% in size; further: potency means the concentration at half of the fitted maximal effect
Outline: as §3

[13] = Quantitative High-Throughput drug screen in 47 multiple myeloma cell lines against the NCATS MIPE library collection: MM1R_ATCC cell viability assay (AID 1918981); further: nearly all actives have a fitted effect of over 35% in size; further: potency means the concentration at half of the fitted maximal effect
Outline: as §3

[14] = Quantitative High-Throughput drug screen in 47 multiple myeloma cell lines against the NCATS MIPE library collection: LP1_DSMZ cell viability assay (AID 1918982); further: nearly all actives have a fitted effect of over 35% in size
Outline: as §3

[15] = Quantitative High-Throughput drug screen in 47 multiple myeloma cell lines against the NCATS MIPE library collection: OPM1_PLB cell viability assay (AID 1918989); further: nearly all actives have a fitted effect of over 40% in size; further: potency means the concentration at half of the fitted maximal effect
Outline: as §3

[16] = Quantitative High-Throughput drug screen in 47 multiple myeloma cell lines against the NCATS MIPE library collection: KMS12BM_JCRB cell viability assay (AID 1918971); further: nearly all actives have a fitted effect of over 35% in size; further: potency means the concentration at half of the fitted maximal effect
Outline: as §2

[17] = Quantitative High-Throughput drug screen in 47 multiple myeloma cell lines against the NCATS MIPE library collection: KMS20_JCRB cell viability assay (AID 1918973); further: nearly all actives have a fitted effect of over 45% in size; further: potency means the concentration at half of the fitted maximal effect
Outline: as §1

[18] = Quantitative High-Throughput drug screen in 47 multiple myeloma cell lines against the NCATS MIPE library collection: L363_DSMZ cell viability assay (AID 1918984); further: nearly all actives have a fitted effect of over 40% in size; further: potency means the concentration at half of the fitted maximal effect
Outline: as §3

[19] = Quantitative High-Throughput drug screen in 47 multiple myeloma cell lines against the NCATS MIPE library collection: OCIMY7_PLB cell viability assay (AID 1918987); further: nearly all actives have a fitted effect of over 65% in size; further: potency means the concentration at half of the fitted maximal effect
Outline: as §3

[20] = Quantitative High-Throughput drug screen in 47 multiple myeloma cell lines against the NCATS MIPE library collection: KMS21BM_JCRB cell viability assay (AID 1918974); further: potency means the concentration at half of the fitted maximal effect
Outline: as §1

## CC(NC(C)(C)C)C(=O)c1cccc(Cl)c1 (configuration not stated)
[1]
  Potency: 3.72 µM (active)
[2]
  Potency: inactive
[3]
  Potency: inactive
[4]
  Potency: inactive
[5]
  Potency: inactive
[6]
  outcome: inactive
[7]
  Potency: inactive
[8]
  Potency: 13.2 µM (active)
[9]
  viability: 112%

## CCC1(c2ccc(N)cc2)CCC(=O)NC1=O (configuration not stated)
[1]
  Potency: inactive
[2]
  Potency: inactive
[3]
  Potency: inactive
[4]
  Potency: inactive
[10]
  Potency: 0.743 µM (active)
[11]
  outcome: inactive
[5]
  Potency: inactive
[6]
  outcome: inactive
[12]
  Potency: inactive
[13]
  Potency: inactive
[14]
  outcome: inactive
[7]
  Potency: inactive
[8]
  Potency: inactive
[15]
  Potency: inactive

## CN1C(=O)CCS(=O)(=O)C1c1ccc(Cl)cc1 (configuration not stated)
[2]
  Potency: inactive
[16]
  Potency: inactive
[3]
  Potency: inactive
[17]
  Potency: inactive
[4]
  Potency: inactive
[11]
  outcome: inactive
[5]
  Potency: 20.9 µM (active)
[12]
  Potency: 18.7 µM (active)
[13]
  Potency: inactive
[14]
  outcome: inactive
[18]
  Potency: inactive
[7]
  Potency: inactive
[19]
  Potency: inactive
[8]
  Potency: inactive
[15]
  Potency: inactive
[9]
  viability: 109%

## CC(C)c1cccc(C(C)C)c1O
[1]
  Potency: inactive
[17]
  Potency: inactive
[11]
  outcome: inactive
[5]
  Potency: inactive
[6]
  outcome: inactive
[12]
  Potency: 8.33 µM (active)
[13]
  Potency: inactive
[14]
  outcome: inactive
[7]
  Potency: inactive
[15]
  Potency: inactive
[9]
  viability: 119%

## C[C@]12CCC(=O)C=C1CC[C@@H]1[C@H]3CC[C@](C)(O)[C@@]3(C)CC[C@@H]12
[16]
  Potency: 34 µM (active)
[3]
  Potency: 15.2 µM (active)
[5]
  Potency: inactive
[6]
  outcome: inactive
[12]
  Potency: 38.2 µM (active)
[19]
  Potency: 30.3 µM (active)
[8]
  Potency: 48.1 µM (active)
[15]
  Potency: inactive
[9]
  Potency: 30.3 µM (active)

## CC(C)C[C@H](CN)CC(=O)O
[1]
  Potency: inactive
[2]
  Potency: inactive
[16]
  Potency: 9.35 µM (active)
[3]
  Potency: inactive
[4]
  Potency: inactive
[10]
  Potency: 11.8 µM (active)
[11]
  outcome: inactive
[5]
  Potency: inactive
[6]
  outcome: inactive
[13]
  Potency: inactive
[14]
  outcome: inactive
[7]
  Potency: inactive
[15]
  Potency: inactive

## C[C@]12CC[C@H]3[C@@H](CC[C@@]45O[C@H]4C(O)=C(C#N)C[C@]35C)[C@H]1CC[C@H]2O
[1]
  Potency: inactive
[16]
  Potency: inactive
[17]
  Potency: inactive
[5]
  Potency: inactive
[6]
  outcome: inactive
[12]
  Potency: 1.48 µM (active)
[14]
  outcome: inactive
[18]
  Potency: inactive
[7]
  Potency: 16.6 µM (active)
[19]
  Potency: 5.26 µM (active)
[15]
  Potency: inactive

## C[C@](O)(CS(=O)(=O)c1ccc(F)cc1)C(=O)Nc1ccc(C#N)c(C(F)(F)F)c1
[1]
  Potency: 0.418 µM (active)
[2]
  Potency: inactive
[16]
  Potency: 26.4 µM (active)
[17]
  Potency: 0.833 µM (active)
[20]
  Potency: 6.62 µM (active)
[4]
  Potency: 4.69 µM (active)
[5]
  Potency: 0.296 µM (active)
[12]
  Potency: 0.372 µM (active)
[13]
  Potency: 2.35 µM (active)
[19]
  Potency: 0.469 µM (active)
[8]
  Potency: 0.372 µM (active)
[15]
  Potency: 1.87 µM (active)

## COc1cc(OC)c(OC)cc1C=O
[1]
  Potency: inactive
[2]
  Potency: 0.0047 µM (active)
[3]
  Potency: inactive
[17]
  Potency: inactive
[20]
  Potency: inactive
[4]
  Potency: inactive
[5]
  Potency: inactive
[6]
  outcome: inactive
[13]
  Potency: inactive
[14]
  outcome: inactive
[18]
  Potency: inactive
[7]
  Potency: inactive
[8]
  Potency: inactive
[15]
  Potency: inactive

## O=P1(N(CCCl)CCCl)NCCCO1 (configuration not stated)
[2]
  Potency: 20.9 µM (active)
[3]
  Potency: 8.33 µM (active)
[20]
  Potency: 14.8 µM (active)
[10]
  Potency: 2.35 µM (active)
[5]
  Potency: 8.33 µM (active)
[6]
  outcome: inactive
[12]
  Potency: inactive
[14]
  outcome: inactive
[18]
  Potency: 10.5 µM (active)
[15]
  Potency: 13.2 µM (active)

## O=C(O)CCCc1ccc(N(CCCl)CCCl)cc1
[3]
  Potency: inactive
[20]
  Potency: inactive
[6]
  outcome: inactive
[13]
  Potency: 23.5 µM (active)
[19]
  Potency: 4.69 µM (active)
[8]
  Potency: inactive

## C[C@]12CC[C@@H]3c4ccc(OC(=O)N(CCCl)CCCl)cc4CC[C@H]3[C@@H]1CC[C@@H]2OP(=O)(O)O
[1]
  Potency: inactive
[2]
  Potency: inactive
[16]
  Potency: inactive
[20]
  Potency: inactive
[11]
  outcome: inactive
[5]
  Potency: inactive
[6]
  outcome: inactive
[14]
  outcome: inactive
[18]
  Potency: inactive
[7]
  Potency: inactive
[15]
  Potency: inactive

## CN1C(=O)COc2c(C(=O)NC3CN4CCC3CC4)cc(Cl)cc21 (configuration not stated)
[1]
  Potency: inactive
[16]
  Potency: inactive
[3]
  Potency: inactive
[4]
  Potency: inactive
[11]
  outcome: inactive
[5]
  Potency: inactive
[6]
  outcome: inactive
[13]
  Potency: inactive
[14]
  outcome: inactive
[15]
  Potency: inactive
[9]
  viability: 152%
